Results published in the supplement of paper PMC3842684.

test system: P. falciparum NF54-pfs16-GFP early (I-III) stage gametocytes; experiment: relative % inhibition of viable gametocyte number; higher = more gametocytocidal; conditions: 0.5 µM; stage: early (I-III) gametocyte; incubation 72 h
In short: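 Early-stage (I/IIa, day 2) or late-stage (day 8) NF54 pfs16-GFP gametocytes were isolated by magnet and plated in 384-well poly-D-lysine imaging plates at 10% parasitaemia and 0.1% haematocrit, with compound in duplicate at 5 or 0.5 µM. After 72 h at 37°C under 5% CO2 and 5% O2, MitoTracker Red was added overnight. Confocal imaging scored elongated GFP objects whose MitoTracker signal passed a cut-off as viable gametocytes. Relative inhibition was normalised against vehicle and positive-control wells on the same plate.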

Compound | relative % inhibition [%]
CCc1ccc(Nc2cc(C)nc3nc(C)nn23)cc1 | -3.8
COc1cccc(O)c1CN1CCC2(CCCN(Cc3ccc(F)cc3)C2)C1 (stereo not drawn) | 11.3
O=C(Nc1ccc(CN2CCOCC2)cc1)c1ccc(-c2ccc(Br)cc2)o1 | 16.2
CCCCC(O)(c1ccc(Cl)cc1)C(CN1CCOCC1)c1ccc(Cl)cc1 (stereo not drawn) | 10.8
O=C(NCC(c1ccsc1)N1CCCCCC1)c1ccc(C(F)(F)F)cc1 (stereo not drawn) | -5.22
COc1ccc2nc(N)nc(C)c2c1 | 15.7
COc1ccc(C(=O)Nc2ccc(Cl)cc2C(=O)Nc2ccncc2)cc1 | -7.22
COCCn1c(C)nc2ccccc2c1=O | 9.29
O=C1c2ccc3c4c(ccc(c24)C(=O)N1CCCCO)C(=O)N(CCCCO)C3=O | -9.07
N=c1c2ccccc2nnn1-c1cccc(C(F)(F)F)c1 | 1.39
Cc1ccc(C2CC(C(F)(F)F)n3nc(C(=O)N4CCN(C(c5ccccc5)c5ccccc5)CC4)cc3N2)cc1 (stereo not drawn) | 3.32
CN(C)CCCNCc1ccc(-c2ccc(F)c(Cl)c2)o1 | 32.7
CC(O)(c1ccc(Cl)cc1)C(CN1CCCCC1)c1ccccc1 (stereo not drawn) | 20
OC(CNCC1CCCO1)Cn1c2ccc(Cl)cc2c2cc(Cl)ccc21 (stereo not drawn) | 16.5
COc1ccc2c(=O)cc(C(Cl)(Cl)Cl)oc2c1 | 68.6
COc1ccc(C2c3ccc4ccccc4c3Oc3ncn(CCCN(C)C)c(=N)c32)cc1 (stereo not drawn) | 76.2
CCC(c1ccccc1)c1nn2c(-c3cccs3)nnc2s1 (stereo not drawn) | -3.13
COc1cccc(C(=O)Nc2ccc(-c3nc4ccccc4[nH]3)cc2)c1 | 12.4
CCOc1ccc(-n2cc(-c3ccccc3)c3c(SCc4cc(C)ccc4C)ncnc32)cc1 | -4.24
Cc1cc(N2CCN(C3CCCC3)CC2)n2c(nc3ccccc32)c1C#N | -10.1

same assay, conditions: 5 µM; stage: early (I-III) gametocyte; incubation 72 h

Compound | relative % inhibition [%]
COc1ccc(Nc2nc(NN=Cc3ccc(O)cc3)nc(Nc3ccc([N+](=O)[O-])cc3)n2)cc1 | 101
COc1cccc(C=Cc2nc(=O)c3ccccc3o2)c1OC | -17.9
O=C(Nc1ccccc1O)c1ccc(Oc2cccc(C(=O)Nc3ccccc3O)c2)cc1 | 50.6
COc1ccccc1N1C(=N)SC(=Cc2ccc(OCc3ccccc3F)cc2)C1=O | 25.8
O=C(Nc1ccc(Cl)c(Cl)c1)Nc1ccc(Cl)c(Cl)c1 | 96
C[n+]1c2ccccc2nc2ccc(NCCO)cc21 | 0.402
COc1cc(SC)ccc1C(=O)N1CCCC(C)C1 (stereo not drawn) | -6.96
O=c1nc(C=Cc2ccc(Br)cc2)oc2ccccc12 | -18.8
COc1ccc2c(c1)OC(O)(C(F)(F)C(F)(F)F)CC2=O (stereo not drawn) | -4.42
CCOC(=O)c1cn(CC)c2cc(N(C)CCc3ccc(OC)c(OC)c3)c(F)cc2c1=O | 51.6
CCOc1cccc(C(=O)Nc2ccc(-c3nc4ccccc4[nH]3)cc2)c1 | -17.2
CCOc1c(Cl)cc(CNCC(O)c2ccccc2)cc1OC (stereo not drawn) | 13.9
O=C(Nc1cccc(C2=NCCN2)c1)Nc1cccc(C2=NCCN2)c1 | 6.29
O=C(NCCCN1CCC(N2CCCCC2)CC1)C1=Cc2cc(Br)ccc2OC1 | 102
Cc1ccc(CN2CCC(C(=O)Nc3ccc(-c4cc5ccccc5[nH]4)cc3)CC2)o1 | 90.5
COc1ccc2c(c1OC)C(=O)N1c3ccccc3N=C(c3ccc(C)cc3)CC21 (stereo not drawn) | 60.6
CCN(CC)S(=O)(=O)c1ccc(-c2csc(Nc3ccc(C)c(C)c3)n2)cc1 | 31.5
CCOC(=O)c1cnc2ccc(OC)cc2c1Nc1ccc(N2CCN(C)CC2)cc1 | 24.4
CCc1ccc(Nc2cc(C)nc3nc(C)nn23)cc1 | -31

Compound | relative % inhibition [%]
COc1cccc(O)c1CN1CCC2(CCCN(Cc3ccc(F)cc3)C2)C1 (stereo not drawn) | 80.5
O=C(Nc1ccc(CN2CCOCC2)cc1)c1ccc(-c2ccc(Br)cc2)o1 | -18
CCCCC(O)(c1ccc(Cl)cc1)C(CN1CCOCC1)c1ccc(Cl)cc1 (stereo not drawn) | 92.5
O=C(NCC(c1ccsc1)N1CCCCCC1)c1ccc(C(F)(F)F)cc1 (stereo not drawn) | 0.803
COc1ccc2nc(N)nc(C)c2c1 | 24.8
COc1ccc(C(=O)Nc2ccc(Cl)cc2C(=O)Nc2ccncc2)cc1 | 22.3
COCCn1c(C)nc2ccccc2c1=O | 10.1
O=C1c2ccc3c4c(ccc(c24)C(=O)N1CCCCO)C(=O)N(CCCCO)C3=O | 4.23
N=c1c2ccccc2nnn1-c1cccc(C(F)(F)F)c1 | 17.4
Cc1ccc(C2CC(C(F)(F)F)n3nc(C(=O)N4CCN(C(c5ccccc5)c5ccccc5)CC4)cc3N2)cc1 (stereo not drawn) | 13.2
CN(C)CCCNCc1ccc(-c2ccc(F)c(Cl)c2)o1 | 99.5
CC(O)(c1ccc(Cl)cc1)C(CN1CCCCC1)c1ccccc1 (stereo not drawn) | 59.1
OC(CNCC1CCCO1)Cn1c2ccc(Cl)cc2c2cc(Cl)ccc21 (stereo not drawn) | 31.6
COc1ccc2c(=O)cc(C(Cl)(Cl)Cl)oc2c1 | 85.1
COc1ccc(C2c3ccc4ccccc4c3Oc3ncn(CCCN(C)C)c(=N)c32)cc1 (stereo not drawn) | -22.6
CCC(c1ccccc1)c1nn2c(-c3cccs3)nnc2s1 (stereo not drawn) | -13.5
COc1cccc(C(=O)Nc2ccc(-c3nc4ccccc4[nH]3)cc2)c1 | -15.3
CCOc1ccc(-n2cc(-c3ccccc3)c3c(SCc4cc(C)ccc4C)ncnc32)cc1 | -7.96
Cc1cc(N2CCN(C3CCCC3)CC2)n2c(nc3ccccc32)c1C#N | -15.8
